One assay deals with Staphylococcus aureus. Kind of assay: Antibacterial activity against Staphylococcus aureus MRSA ATCC 43300 (CO-ADD:GP_020); MIC in CAMBH media using NBS plates, by Resazurin F(560/590). The format is functional. As to conditions: Concentration 20 uM, ASSAY_TEST Inhibition of Bacterial Growth, detection method Resazurin, Fluorescence (ex560/em590), MEDIA CAMHB, plate type 384well, CORNING #3640, time 18 hr. In general terms: The colour change of resazurin is a common sign of viable cells or microbes.

In the next assay the test system is Acinetobacter baumannii. Kind of assay: Antibacterial activity against Acinetobacter baumannii ATCC 19606 (CO-ADD:GN_034); MIC in CAMBH media using NBS plates, by Resazurin F(560/590). The format is functional. The note with it: Concentration 20 uM, ASSAY_TEST Inhibition of Bacterial Growth, detection method Resazurin, Fluorescence (ex560/em590), MEDIA CAMHB, plate type 384well, CORNING #3640, time 18 hr.

Another assay relates to Escherichia coli. The assay can be described thus: Antibacterial activity against Escherichia coli ATCC 25922 (CO-ADD:GN_001); MIC in CAMBH media using NBS plates, by Resazurin F(560/590). The format is functional. As to conditions: Concentration 20 uM, ASSAY_TEST Inhibition of Bacterial Growth, detection method Resazurin, Fluorescence (ex560/em590), MEDIA CAMHB, plate type 384well, CORNING #3640, time 18 hr.

The subject of a further assay is Klebsiella pneumoniae. The note with it: Concentration 20 uM; ASSAY_TEST Inhibition of Bacterial Growth; detection method Absorption (OD600); MEDIA CAMHB; plate type 384well; NBS; CORNING #3640; time 18 hr.
The next assay has as its system Candida albicans. The note with it: 20 µM.
The subject of another assay is Cryptococcus neoformans. The note with it: Concentration 20 uM; ASSAY_TEST Inhibition of Fungal Growth; detection method Resazurin; Absorption (OD600-OD570); plate type 384well; NBS; CORNING #3640.

Structures are written as SMILES. For part of these data: Entries with a potency or affinity are not part of this list.

In ChEMBL document CHEMBL4296182, “CO-ADD screening of NIH NCI Diversity Set V” one finds Inhibition data, which are given here for 25 molecules.

The term Inhibition denotes the relative decrease from the control value, in per cent.

In the case of `CSc1c(N(C)C)c(=O)c1=S`, the Inhibition with Staphylococcus aureus was -5.31%; in the assay on Acinetobacter baumannii, -13.14%; with Escherichia coli, 11.42%; in the assay with Klebsiella pneumoniae, 6.17%; in the assay with Candida albicans, 1.7%; with Cryptococcus neoformans, -16.36%.

As for `CN(C)CCCN1c2ccc3ccccc3c2Sc2cccc(Cl)c21`, the Inhibition in the assay with Staphylococcus aureus was -10.96%; with Acinetobacter baumannii, 0.47%; with Escherichia coli, 9.47%; with Klebsiella pneumoniae it was 8.34%; with Candida albicans it was 0.69%; with Cryptococcus neoformans, 12.55%.

Turning to `O=c1nc(Nc2cccc(Cl)c2)oc2cc(Cl)oc(=O)c12`, the Inhibition with Staphylococcus aureus was 6.93%; in the assay with Acinetobacter baumannii, 3.28%; in the assay with Escherichia coli, 2.7%; with Klebsiella pneumoniae it was 6.71%; in the assay on Candida albicans, 20.4%; in the assay with Cryptococcus neoformans it was -13.47%.

Take `NC(=O)c1ccc(Oc2ccc(C(N)=O)cc2)cc1`: the Inhibition in the assay with Staphylococcus aureus was 7.05%; with Acinetobacter baumannii, 9.37%; in the assay with Escherichia coli, 0.31%; in the assay on Klebsiella pneumoniae, 15.83%; in the assay with Candida albicans, -0.45%; in the assay with Cryptococcus neoformans, -7.62%.

`Nc1nc(SCc2ccccc2)sc1C(=O)N1CCCCC1`: the Inhibition in the assay with Staphylococcus aureus is 18.6%; with Acinetobacter baumannii, 4.73%; with Escherichia coli, 3.88%; in the assay on Klebsiella pneumoniae it was 21.18%; with Candida albicans it was 8.19%; in the assay on Cryptococcus neoformans it was -7.01%.

As for `COC(=O)C1=C(C)NC(C)=C(C(=O)OC)C(N2C(=O)CCC2=O)C1` (stereo not given), the Inhibition is 18.88% with Staphylococcus aureus; 6.44% in the assay on Acinetobacter baumannii; 0.27% in the assay on Escherichia coli; 9.26% with Klebsiella pneumoniae; 2.3% in the assay on Candida albicans; -2.75% in the assay on Cryptococcus neoformans.

Take `CCOC(=O)C(=O)Cc1cccnn1`: the Inhibition with Staphylococcus aureus was 12.36%; in the assay with Acinetobacter baumannii, -7.97%; in the assay with Escherichia coli it was 16.74%; with Klebsiella pneumoniae, 15.16%; in the assay on Candida albicans, 9.85%; in the assay with Cryptococcus neoformans, -1.54%.

Turning to `O=C1Nc2ccccc2C1(c1ccc(O)cc1)c1ccc(O)cc1` [OXYPHENISATINE], the Inhibition in the assay on Staphylococcus aureus is 24.64%; with Acinetobacter baumannii it was -10.84%; with Escherichia coli, 13.68%; in the assay on Klebsiella pneumoniae, 5.85%; in the assay with Candida albicans, 2.96%; in the assay on Cryptococcus neoformans it was -4.24%.

For `C=CCNC(S)=NCC`, the Inhibition in the assay with Staphylococcus aureus was 0.32%; in the assay on Acinetobacter baumannii it was -1.02%; with Escherichia coli it was 11.35%; in the assay on Klebsiella pneumoniae, 13%; with Candida albicans, 0.61%; in the assay on Cryptococcus neoformans it was -1.87%.

As to `O=[N+]([O-])c1ccc(Cn2cnc3c(O)ncnc32)cc1`, the Inhibition with Staphylococcus aureus is 10.19%; in the assay on Acinetobacter baumannii it was 8.82%; in the assay on Escherichia coli it was 7.89%; with Klebsiella pneumoniae, 11.73%; with Candida albicans, 2.42%; in the assay on Cryptococcus neoformans it was -11.97%.

Turning to `O=C(C=C=Nc1ccccc1)C(=O)N=C=Cc1ccccc1`, the Inhibition with Staphylococcus aureus came to 7.34%; with Acinetobacter baumannii, 5.35%; in the assay with Escherichia coli, 5.03%; in the assay with Klebsiella pneumoniae it was 25.39%; in the assay with Candida albicans, 6.53%; with Cryptococcus neoformans, 5.95%.

In the case of `CCCCCCCC1(C)NC(=O)NC1=O` (stereo not given), the Inhibition was 7.54% with Staphylococcus aureus; 3.29% with Acinetobacter baumannii; 6.05% with Escherichia coli; 5.77% with Klebsiella pneumoniae; 0.59% in the assay with Candida albicans; -12.36% with Cryptococcus neoformans.

As to `O=C1OCC/C1=C\c1ccc2c(c1)OCO2`, the Inhibition is 9.07% in the assay on Staphylococcus aureus; -7.38% in the assay on Acinetobacter baumannii; 9.99% in the assay with Escherichia coli; 4.4% in the assay with Klebsiella pneumoniae; 3.83% in the assay on Candida albicans; 0.17% with Cryptococcus neoformans.

`O=c1[nH]c2c(cnn2-c2ccc(Cl)cc2)c(=O)n1-c1cccc(Cl)c1`: the Inhibition with Staphylococcus aureus is 5.86%; in the assay with Acinetobacter baumannii, 6.48%; in the assay on Escherichia coli it was -10.38%; with Klebsiella pneumoniae, 28.41%; in the assay with Candida albicans it was 2.46%; in the assay with Cryptococcus neoformans, -10.88%.

Turning to `O=C(Nc1ccc2ccccc2c1)c1ccc(Cl)cc1Cl`, the Inhibition in the assay on Staphylococcus aureus was 8.36%; in the assay on Acinetobacter baumannii, -2.05%; in the assay on Escherichia coli, 3.67%; in the assay with Klebsiella pneumoniae, -0.53%; in the assay with Candida albicans it was -0.67%; in the assay on Cryptococcus neoformans it was -1.28%.

On to `O=C1C(CO)C(CO)C(CO)C1CO` (stereo not given), for which the Inhibition with Staphylococcus aureus is 12.78%; in the assay on Acinetobacter baumannii, -16.04%; with Escherichia coli, 12.18%; in the assay on Klebsiella pneumoniae, 2.22%; with Candida albicans, -0.61%; in the assay with Cryptococcus neoformans, -11.22%.

For `COC(=O)C1CC(O)C(O)C(O)C1` (stereo not given), the Inhibition is 17.7% with Staphylococcus aureus; -10.09% in the assay on Acinetobacter baumannii; 12.92% with Escherichia coli; 15.79% in the assay on Klebsiella pneumoniae; 1.86% in the assay on Candida albicans; -4.69% with Cryptococcus neoformans.

On to `O=C(Nc1ccc(F)cc1)OCCOc1ccc(Br)cc1`, for which the Inhibition in the assay with Staphylococcus aureus was 6.52%; with Acinetobacter baumannii, 0.97%; in the assay with Escherichia coli, -0.96%; in the assay with Klebsiella pneumoniae it was 0.6%; in the assay with Candida albicans it was 2.88%; in the assay on Cryptococcus neoformans it was 3.63%.

For `O=C1Cc2cccc(O)c(=O)c2C(=O)O1`, the Inhibition was 18.22% in the assay on Staphylococcus aureus; 9.21% with Acinetobacter baumannii; 9.09% with Escherichia coli; 8.59% in the assay with Klebsiella pneumoniae; 1.02% with Candida albicans; -4.33% with Cryptococcus neoformans.

For `Cc1ccc([N+](=O)[O-])cc1NC(=O)Nc1ccc(S(N)(=O)=O)cc1`, the Inhibition in the assay with Staphylococcus aureus is 2.59%; in the assay with Acinetobacter baumannii, 7.91%; in the assay on Escherichia coli, 0%; in the assay with Klebsiella pneumoniae, 0.38%; in the assay with Candida albicans, -0.57%; in the assay on Cryptococcus neoformans it was -7.76%.

On to `Brc1ccc(/N=N/c2ccc3ccccc3n2)cc1`, for which the Inhibition was 10.21% in the assay on Staphylococcus aureus; 4.06% in the assay on Acinetobacter baumannii; -16.68% with Escherichia coli; 5.4% in the assay on Klebsiella pneumoniae; 5.16% in the assay with Candida albicans; 43.68% with Cryptococcus neoformans.

On to `CCNc1nc(NC(C)C)nc(-c2ccncc2)n1`, for which the Inhibition in the assay with Staphylococcus aureus was 6.99%; in the assay with Acinetobacter baumannii it was -1.34%; in the assay on Escherichia coli, 9.95%; with Klebsiella pneumoniae, 10%; in the assay on Candida albicans, 1.8%; with Cryptococcus neoformans, -10.92%.

In the case of `CC1(CN2CCCC2)CCC(NC(=O)C(c2ccccc2)c2ccccc2)C(C)(C)O1` (stereo not given), the Inhibition in the assay on Staphylococcus aureus is 23.4%; with Acinetobacter baumannii, 6.65%; in the assay with Escherichia coli it was 12.21%; in the assay on Klebsiella pneumoniae, 18.43%; in the assay on Candida albicans it was 0.1%; in the assay with Cryptococcus neoformans, -5.78%.

In the case of `COc1cc(C(=O)C(=O)c2cc(OC)c(O)c(OC)c2)cc(OC)c1O`, the Inhibition in the assay on Staphylococcus aureus was 3.22%; in the assay with Acinetobacter baumannii, 7.73%; in the assay on Escherichia coli, -5.19%; in the assay with Klebsiella pneumoniae, 5.73%; in the assay with Candida albicans, 3.18%; in the assay with Cryptococcus neoformans it was 0.06%.

Turning to `COC(=O)Cc1[nH]c(S)nc1C(=O)OC`, the Inhibition was -11.54% with Staphylococcus aureus; 1.23% in the assay on Acinetobacter baumannii; -12.23% in the assay with Escherichia coli; 0.59% with Klebsiella pneumoniae; 1.43% in the assay with Candida albicans; 19.86% in the assay on Cryptococcus neoformans.
